Assay [1] has as its target Luciferin 4-monooxygenase (Photinus pyralis) (UniProt P08659). Put plainly: CCTE_Simmons_QuantiLum_inhib_2: CCTE's Firefly Luciferase Inhibition Assay, Simmons Lab (AID 2283767).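 As to AC50: potency for inhibitors that lower luciferase luminescence relative to DMSO.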 In outline:
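Luminescence loss relative to DMSO vehicle defines inhibition; detection reagent containing 150 uM D-luciferin and 147 uM dATP (final, pH 7.8) is injected immediately before each read. Enzyme is preincubated with an 8-point titration (5 nM–87.5 uM final) for 30 min at 37C.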

Assay [2] is described as follows: ACEA_AR_agonist_AUC_viability: ACEA Biosciences xCELLigence Real-Time Cell Analysis on Androgen Receptor Agonism for Viability (AID 2283775).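 As to AC50: viability read 80 hours after compound addition.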 Put shortly: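 Real-time impedance tracking of 22Rv1 growth, readings every 5 min for 5 h then hourly; area-under-curve viability endpoint at 80 hours, relative to DMSO. Compounds at eight concentrations, 1:4 steps, top 100 uM, n = 2.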

A short description of assay [3]: ACEA_AR_antagonist_AUC_viability: ACEA Biosciences xCELLigence Real-Time Cell Analysis on Androgen Receptor Antagonism for Viability (AID 2283776).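 Also: 22Rv1 human prostate cancer cells growing on impedance electrode plates; hits lower the growth signal relative to DMSO meaning cytotoxicity.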 In outline:
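22Rv1 prostate cells, continuous dosing up to 100 uM final (0.5% DMSO max), duplicate plates. Growth measured by impedance; AUC at 80 h, loss of signal vs DMSO.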

Assay [4] can be described thus: ACEA_ER_AUC_viability: ACEA Biosciences xCELLigence Real-Time Cell Analysis on Estrogen Receptor Agonism for Viability (AID 2283782).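 Also: continuous compound exposure with impedance area under curve over 80 h; hit means loss of impedance signal meaning reduced cell growth or viability.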 In outline:
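T-47D; phenol red-free RPMI1640 + 10% CS-FBS; 8 conc., 1:4 serial, max 100 uM final, ≤0.5% DMSO; n = 2; continuous exposure; impedance monitored to 80 h post-dose; AUC vs DMSO.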

A further assay deals with AR (gene 367) (UniProt P10275). Put plainly: ACEA_AR_agonist_80hr: ACEA Biosciences xCELLigence Real-Time Cell Analysis on Androgen Receptor Agonism for Proliferation (AID 2283783).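 Also: hits increase impedance growth signal above DMSO baseline.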 In outline: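 Androgen-driven proliferation in 22Rv1 cells is tracked as electrical impedance, taken 80 h after continuous exposure to compound (eight concentrations, 1:4 steps, maximum 100 uM final). Activity is fitted in the positive direction with DMSO as baseline.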

Assay [5] in a line: STM_H9_NormalizedViability: Cytotoxicity Assessment at 120 hours in the Stemina devTOX quickPredict H9 human embryonic stem cell (hESC)-based Assay (AID 2283784). Put shortly: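 Pluripotent H9 cells dosed, fresh medium plus compound q24h → cell layer read by CellTiter-Fluor → RFU blank-corrected, normalized to DMSO 0.1% mean. Loss-of-signal fit, DMSO as baseline.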
Assay [6] relates to zebrafish Androgen Receptor (AR), gene 100005148. Kind of assay: ATG_zfAR_XSP1: Attagene TRANS-FACTORIAL Multi-Species (XSP1) HepG2 Assay for zebrafish Androgen Receptor (AR) (AID 2283771). Put shortly: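 HepG2 cells were transiently transfected with a zebrafish AR-GAL4 reporter system and partially stimulated with 3 nM 6-alpha-fluorotestosterone. Reporter mRNA was measured after 24 h dosing by RT-PCR with capillary electrophoresis, and gain-of-signal was fitted relative to DMSO.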

Assay [7] concerns the target zebrafish Estrogen Receptor (ESR1), esr1 (gene 259252) (UniProt P57717). Put plainly: ATG_zfER1_XSP1: Attagene TRANS-FACTORIAL Multi-Species (XSP1) HepG2 Assay for zebrafish Estrogen Receptor (ESR1) (AID 2283772). Put shortly: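 Exogenous chimeric receptor-GAL4 activity is measured in transiently transfected human HepG2 liver cells after 24 h compound exposure. Reporter transcripts are detected by RT-PCR and fluorescent capillary electrophoresis, analysed for signal gain relative to DMSO.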

In assay [8] the test system is zebrafish Estrogen Receptor (ESR2B), gene 317733. Put plainly: ATG_zfER2b_XSP1: Attagene TRANS-FACTORIAL Multi-Species (XSP1) HepG2 Assay for zebrafish Estrogen Receptor (ESR2B) (AID 2283773). Put shortly:
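Gain-of-signal endpoint relative to DMSO: reporter transcript levels quantified by RT-PCR and capillary electrophoresis after 24 h compound exposure of HepG2 cells expressing a zebrafish ER2b-Gal4 chimera.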

Assay [9] has as its system frog Estrogen Receptor (ESR2), gene 100174814. Put plainly: ATG_frER2_XSP1: Attagene TRANS-FACTORIAL Multi-Species (XSP1) HepG2 Assay for frog Estrogen Receptor (ESR2) (AID 2283774). Put shortly:
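Transactivation of an exogenous receptor-Gal4 fusion is tracked in transfected HepG2 cells via induced reporter transcript levels. After 24 h treatment, RT-PCR with capillary electrophoresis quantifies signal gain over DMSO.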

The subject of assay [10] is frog Estrogen Receptor (ESR1), gene 398734. Kind of assay: ATG_frER1_XSP1: Attagene TRANS-FACTORIAL Multi-Species (XSP1) HepG2 Assay for frog Estrogen Receptor (ESR1) (AID 2283777). Put shortly: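 Human hepatoma HepG2 cells carried transiently transfected multiplexed Gal4-driven reporters and were exposed to test chemicals for 24 hours. Transcripts were quantified by fluorescent RT-PCR with capillary electrophoresis, referenced to DMSO.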

The test system of assay [11] is zebrafish Estrogen Receptor (ESR2A), gene 317734. Kind of assay: ATG_zfER2a_XSP1: Attagene TRANS-FACTORIAL Multi-Species (XSP1) HepG2 Assay for zebrafish Estrogen Receptor (ESR2A) (AID 2283778). Put shortly:
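Cells were transfected, dosed for 24 h, then total RNA was isolated. After oligo(dT) reverse transcription, reporter sequences were amplified, FAM-labelled by primer extension, digested with HpaI and sized by capillary electrophoresis; DMSO served as baseline.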

In assay [12] the target is chicken Estrogen Receptor (ESR1), ESR1 (gene 396099) (UniProt P06212). Kind of assay: ATG_chERa_XSP1: Attagene TRANS-FACTORIAL Multi-Species (XSP1) HepG2 Assay for chicken Estrogen Receptor (ESR1) (AID 2283779). Put shortly: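 Human liver HepG2, transient MRTU transfection (NR-Gal4 chimeras, GAL4-UAS reporters); 24 h compound exposure; 3 nM 6-alpha-fluorotestosterone in medium. Total RNA → RT-PCR → 6-FAM primer extension → HpaI → CE. Positive direction vs DMSO baseline.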

The subject of assay [13] is turtle Estrogen Receptor (ESR1), gene 101933533. Put plainly: ATG_trERa_XSP1: Attagene TRANS-FACTORIAL Multi-Species (XSP1) HepG2 Assay for turtle Estrogen Receptor (ESR1) (AID 2283781). Put shortly:
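Activity was taken as gain of reporter transcript over DMSO controls. HepG2 cells carrying GAL4-UAS-driven reporters were exposed for 24 h before RNA was extracted and reporter sequences were measured by fluorescence after capillary separation.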

Assay [14] can be described thus: ArunA_NOG_NucleusCount: ArunA Biomedical's Neurite Outgrowth (NOG) Assay for Nucleus Count (AID 2283756). In outline:
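Human H9-derived differentiated neurons were exposed for 48 h right after seeding. Hoechst-stained nuclei gated by size and intensity were counted by automated high-content imaging as viable neurons. Loss of signal vs DMSO.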

Assay [15] can be described thus: ArunA_NOG_BranchPointsPerNeurite: ArunA Biomedical's Neurite Outgrowth (NOG) Assay for Branch Points Per Neurite (AID 2283759). In outline:
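Automated image analysis traced neurites (processes >10 um) from valid cell bodies after Hoechst and βIII-tubulin staining. hNN cells from H9 embryonic stem cells, 48 h exposure. Fitted bidirectionally against DMSO.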

Assay [16] in a line: ArunA_NOG_NeuriteLength: ArunA Biomedical's Neurite Outgrowth (NOG) Assay for Neurite Length (AID 2283757). Put shortly: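 Differentiated human H9-derived neurons were exposed for 48 h from seeding, then stained with Hoechst and βIII-tubulin. Automated high-content imaging gave total neurite length per valid neuron, counting processes >10 um. Loss of signal was scored versus DMSO.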

A short description of assay [17]: ArunA_NOG_NeuritesPerNeuron: ArunA Biomedical's Neurite Outgrowth (NOG) Assay for Neurites Per Neuron (AID 2283758). In outline:
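Differentiated human H9-derived neurons exposed to chemicals for 48 h from seeding, then stained with Hoechst and βIII-tubulin/DyLight 488. Automated imaging counted neurites (processes >10 um) per valid neuron; loss of signal versus DMSO scored.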

This passage reports AC50 and outcome results from PubChem BioAssay (EPA / NIEHS).

As usually defined, the AC50 is the concentration giving half of the maximal activity seen.

Molecules are shown by their SMILES. Where “and” joins values, the source holds several entries; their conditions need not be identical. Identical values can stand only once. Inconclusive results are not listed. Calls of active or inactive are those of the source. The calls were made as follows: active = hit-call score of the fitted dose curve at least 0.9, where 1 is the maximum; inconclusive = response in the unintended direction; inactive = score below 0.9.

Luciferin 4-monooxygenase (Photinus pyralis), sequence (P08659 whole entry, looked up): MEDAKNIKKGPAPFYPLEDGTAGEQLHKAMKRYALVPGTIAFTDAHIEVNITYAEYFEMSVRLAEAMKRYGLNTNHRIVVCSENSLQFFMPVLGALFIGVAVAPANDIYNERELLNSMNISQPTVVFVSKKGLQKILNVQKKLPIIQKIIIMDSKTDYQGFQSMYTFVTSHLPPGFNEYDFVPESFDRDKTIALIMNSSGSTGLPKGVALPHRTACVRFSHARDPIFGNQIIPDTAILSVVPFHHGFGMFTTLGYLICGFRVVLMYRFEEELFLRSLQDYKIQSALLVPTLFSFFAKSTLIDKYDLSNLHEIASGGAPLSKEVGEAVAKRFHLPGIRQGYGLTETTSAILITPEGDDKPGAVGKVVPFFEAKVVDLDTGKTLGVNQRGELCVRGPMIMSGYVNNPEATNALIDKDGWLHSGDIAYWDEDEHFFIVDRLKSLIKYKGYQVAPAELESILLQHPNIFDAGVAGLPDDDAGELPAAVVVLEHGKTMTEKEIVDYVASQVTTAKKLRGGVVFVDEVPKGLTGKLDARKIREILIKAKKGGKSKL
chicken Estrogen Receptor (ESR1), ESR1 (gene 396099), sequence (P06212 whole entry, looked up, the tested form may be a part): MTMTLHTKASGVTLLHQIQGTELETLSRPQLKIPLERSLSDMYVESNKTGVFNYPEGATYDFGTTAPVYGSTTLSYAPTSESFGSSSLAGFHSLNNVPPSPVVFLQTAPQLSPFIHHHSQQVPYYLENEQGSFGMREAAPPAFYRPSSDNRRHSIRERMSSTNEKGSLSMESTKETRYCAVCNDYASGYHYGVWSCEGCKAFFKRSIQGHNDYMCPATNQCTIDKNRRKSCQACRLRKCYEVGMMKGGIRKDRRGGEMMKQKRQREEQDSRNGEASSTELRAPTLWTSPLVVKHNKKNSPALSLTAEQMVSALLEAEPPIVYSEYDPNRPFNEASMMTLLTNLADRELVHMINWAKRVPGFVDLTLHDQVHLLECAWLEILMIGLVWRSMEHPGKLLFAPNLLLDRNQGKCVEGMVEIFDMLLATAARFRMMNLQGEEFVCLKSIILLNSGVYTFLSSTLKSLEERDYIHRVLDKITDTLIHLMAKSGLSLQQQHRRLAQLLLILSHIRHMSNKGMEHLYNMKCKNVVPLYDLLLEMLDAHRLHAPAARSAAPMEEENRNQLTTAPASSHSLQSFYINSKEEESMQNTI
AR (gene 367), sequence (P10275 whole entry, looked up): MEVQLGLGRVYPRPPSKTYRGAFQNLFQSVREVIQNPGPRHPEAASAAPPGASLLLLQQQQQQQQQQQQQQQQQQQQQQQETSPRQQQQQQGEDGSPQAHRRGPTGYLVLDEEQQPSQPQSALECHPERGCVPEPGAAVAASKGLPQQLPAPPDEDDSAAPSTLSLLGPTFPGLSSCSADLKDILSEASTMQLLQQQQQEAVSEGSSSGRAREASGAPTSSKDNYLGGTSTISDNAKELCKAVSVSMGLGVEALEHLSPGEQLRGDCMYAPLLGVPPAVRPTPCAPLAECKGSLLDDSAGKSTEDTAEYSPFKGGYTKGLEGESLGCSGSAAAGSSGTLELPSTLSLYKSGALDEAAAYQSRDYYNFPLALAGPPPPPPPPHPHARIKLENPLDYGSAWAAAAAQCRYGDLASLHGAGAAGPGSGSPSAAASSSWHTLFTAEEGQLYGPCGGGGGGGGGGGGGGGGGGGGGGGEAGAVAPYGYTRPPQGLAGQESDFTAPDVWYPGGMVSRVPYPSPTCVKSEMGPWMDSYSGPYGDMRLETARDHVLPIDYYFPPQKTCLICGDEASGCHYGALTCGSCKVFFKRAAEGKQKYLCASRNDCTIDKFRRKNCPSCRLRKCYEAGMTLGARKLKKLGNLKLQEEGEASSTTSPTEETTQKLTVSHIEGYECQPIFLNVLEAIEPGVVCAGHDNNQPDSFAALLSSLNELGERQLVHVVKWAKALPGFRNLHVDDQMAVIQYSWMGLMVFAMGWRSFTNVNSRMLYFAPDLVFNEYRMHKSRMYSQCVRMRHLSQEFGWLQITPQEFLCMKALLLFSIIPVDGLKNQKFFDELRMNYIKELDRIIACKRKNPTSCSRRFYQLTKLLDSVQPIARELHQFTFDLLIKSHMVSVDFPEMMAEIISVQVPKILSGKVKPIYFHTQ
zebrafish Estrogen Receptor (ESR1), esr1 (gene 259252), sequence (P57717 whole entry, looked up, the tested form may be a part): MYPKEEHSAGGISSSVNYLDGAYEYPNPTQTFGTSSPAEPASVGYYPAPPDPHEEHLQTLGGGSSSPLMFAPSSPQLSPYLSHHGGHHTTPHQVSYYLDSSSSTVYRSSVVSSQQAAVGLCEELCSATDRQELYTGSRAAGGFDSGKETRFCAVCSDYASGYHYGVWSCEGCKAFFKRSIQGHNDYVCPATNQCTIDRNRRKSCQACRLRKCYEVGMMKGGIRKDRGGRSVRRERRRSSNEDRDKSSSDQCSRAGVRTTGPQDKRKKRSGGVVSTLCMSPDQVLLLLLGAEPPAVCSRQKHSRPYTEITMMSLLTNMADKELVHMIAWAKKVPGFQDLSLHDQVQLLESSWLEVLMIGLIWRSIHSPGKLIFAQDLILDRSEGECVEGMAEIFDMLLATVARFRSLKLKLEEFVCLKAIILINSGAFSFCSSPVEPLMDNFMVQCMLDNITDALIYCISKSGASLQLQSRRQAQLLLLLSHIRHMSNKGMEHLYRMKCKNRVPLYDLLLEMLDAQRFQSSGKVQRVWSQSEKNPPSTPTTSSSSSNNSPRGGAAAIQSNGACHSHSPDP

Consider `CCOP(=S)(Oc1cnc(C(C)(C)C)nc1)OC(C)C` (stereo not drawn), for which the half-maximal activity concentration (AC50) in assay [1] was 61.8 µM (active); in assay [2], 46.3 µM (active); in assay [3] it was 50 µM (active); in assay [4], 81.4 µM (active).

As for `C=C(C)[C@H]1Cc2c(ccc3c2O[C@@H]2COc4cc(OC)c(OC)cc4[C@@H]2C3=O)O1`, the call (in [1]; in assay [4]; in the assay with AR (gene 367)) was inactive. For the same molecule, the AC50 is 0.284 µM (active) in [2], 0.413 µM (active) in [3] and 0.515 µM (active) in assay [5].

As to `COP(=O)(OC)SCn1c(=O)oc2cc(Cl)cnc21`, the call (in [1]; in the assay with AR (gene 367)) was inactive. Moreover, the AC50 in assay [2] was 23.7 µM (active); in [3], 17.2 µM (active); in assay [4], 76.2 µM (active).

Turning to `CCOP(=S)(OCC)OC(Cl)C(Cl)(Cl)Cl` (stereo not drawn), in assay [1], the result was inactive. Moreover, in assay [4], the AC50 is 76.4 µM (active).

With `CCC(=O)Nc1ccc(Cl)c(Cl)c1`, the molecule was called inactive in [1] and in assay [2]. Also, in [3], the concentration at half-maximal activity (AC50) was 20.7 µM (active).

As to `CCCCN(CC)c1c([N+](=O)[O-])cc(C(F)(F)F)cc1[N+](=O)[O-]`, the half-maximal activity concentration (AC50) is 60.9 µM (active) in [2] and 43.8 µM (active) in assay [3].

As to `CCc1cccc(C)c1N(C(=O)CCl)C(C)COC` (stereo not drawn), the outcome in [6], in assay [7], in assay [2], in assay [3], in [11] and in assay [4] was inactive. Moreover, the half-maximal activity concentration (AC50) is 35.8 µM (active) in [8]; 48.9 µM (active) in assay [9]; 3.42 µM (active) in assay [10]; 9.46 µM (active) in assay [12]; 17.4 µM (active) in assay [13].

As for `S=C1NCCN1`, the call in [14], in assay [15], in assay [2], in assay [3] and in [4] was inactive. For the same molecule, the AC50 in assay [1] was 1.9 µM (active).

In the case of `CCCSP(=O)(OCC)SCCC`, the result in assay [1] and in assay [2] was inactive. The AC50 in assay [3] is 28.8 µM (active).

Turning to `CCCSP(=O)(OCC)Oc1ccc(Br)cc1Cl` (stereo not drawn), the call in [1], in [2] and in assay [3] was inactive. Also, in assay [4], the AC50 is 38.6 µM (active).

For the molecule `CCCOCC(=Nc1ccc(Cl)cc1C(F)(F)F)n1ccnc1`, the half-maximal activity concentration (AC50) is 36.8 µM (active) in assay [1]; 2.94 µM (active) in [9]; 22.7 µM (active) in assay [2]; 6 µM (active) in [3]; 23.1 µM (active) in [4]. The molecule was called inactive in [6], in [7], in assay [8] and in assay [12].

`CN(C)[C@@H]1C(=O)C(C(N)=O)=C(O)[C@@]2(O)C(=O)C3=C(O)c4c(O)cccc4[C@@](C)(O)[C@H]3[C@H](O)[C@@H]12`: the AC50 in [14] is 44.7 µM (active); in assay [16], 78.6 µM (active); in assay [17], 83.4 µM (active); in [15] it was 89.6 µM (active); in assay [1], 714 nM (active) and 72.3 µM (active); in assay [2], 50 µM (active). The half-maximal activity concentration (AC50) in [3] and in assay [5] was 50 µM (active) each time.
